Laboratory results as given in paper PMC7819943, “Rice protein-binding microarrays: a tool to detect cis-acting elements near promoter regions in rice”.
Over roughly 35,000 sequences, “fluorescence intensity (a.u.)” has its median near 10,000; the highest 2% begin near 52,000. Shown is part of a subset that was picked to be rich in the highest values.

target: T1, OsWOX13 (Oryza sativa, UniProt Q5QMM3 1-267); experiment: protein-binding microarray (RPBM); PBS, 2% BSA, 51.3 ng/ul salmon testes DNA, 50 uM zinc acetate, 200 nM TF, 25 C, 1 h; high values mean tight binding; conditions: protein: recombinant; tags: N-terminal polyhistidine and DsRed monomer fusion (pET32a); label: CyDye5-dUTP incorporated in the synthesized complementary strand; 3' TTTTT single-stranded linker to array surface; dsDNA, one strand shown
T1 sequence: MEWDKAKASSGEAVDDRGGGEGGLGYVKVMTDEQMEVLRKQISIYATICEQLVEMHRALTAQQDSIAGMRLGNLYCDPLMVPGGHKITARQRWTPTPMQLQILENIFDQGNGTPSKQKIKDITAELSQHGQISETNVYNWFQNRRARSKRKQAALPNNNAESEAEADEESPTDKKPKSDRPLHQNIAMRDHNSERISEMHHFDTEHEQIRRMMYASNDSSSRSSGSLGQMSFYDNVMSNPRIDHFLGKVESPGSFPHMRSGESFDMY
Summary of the method: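 In PBS with 2% BSA, salmon testes DNA and 50 µM zinc acetate, 200 nM protein was incubated on a custom Agilent array at 25 °C for 1 h and then washed off. The array had been made double-stranded by primer extension with Cy5-dUTP and blocked with 2% BSA. The proteins were transcription factors fused N-terminally to polyhistidine and DsRed, expressed in E. coli BL21-CodonPlus and purified on Ni–NTA. The binding signal is per-feature fluorescence intensity (arbitrary units) from an Axon 4000B scanner.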

Row | Sequence | binding signal
1 | ATATAGATTTACGTTGGATTTATACTGATTCTAACCAAATCGGAGTCACCTAGTGCAG | 13600 fluorescence intensity (a.u.)
2 | TTTTGATTGATAAGTATAACCATGTATAAGCGAAACAATGCGGAGTCACCTAGTGCAG | 64500 fluorescence intensity (a.u.)
3 | TTGCCAATTATGATTGGAGATTTACAAGTAGACTTCAATACGGAGTCACCTAGTGCAG | 18500 fluorescence intensity (a.u.)
4 | CACATTGACCAAAATTTAATGTTTGTTTCCTACTAGTGTGCGGAGTCACCTAGTGCAG | 4440 fluorescence intensity (a.u.)
5 | GGTGTCTTGATTGATATGATTTAAATTATTCTTGGTCTTGCGGAGTCACCTAGTGCAG | 58500 fluorescence intensity (a.u.)
6 | TTTGATTTATATGCCATTGCCTTTGCTGAACAGAAAAGCTCGGAGTCACCTAGTGCAG | 37600 fluorescence intensity (a.u.)
7 | ATTAATGATTGATAGTCAGTCACTTAGCCATGTTATTTTGCGGAGTCACCTAGTGCAG | 65500 fluorescence intensity (a.u.)
8 | GAGATAAATGATCAACTAGTCCGTGAATTTGACACCGATGCGGAGTCACCTAGTGCAG | 7110 fluorescence intensity (a.u.)
9 | TGAAAGAAGAGATGATTGGGAAACACCATTAATAGGGTGGCGGAGTCACCTAGTGCAG | 10500 fluorescence intensity (a.u.)
10 | GATTGATGCAATTTAAATTATACTTAGTATTGGTGTATAACGGAGTCACCTAGTGCAG | 11400 fluorescence intensity (a.u.)
11 | ATTGGCTAGATTGGAAGCAAGAGAAGCTGCAGCGAAGGCACGGAGTCACCTAGTGCAG | 7860 fluorescence intensity (a.u.)
12 | TACATACAAGTTACAGTGTAATTACACTACGATTGTACTACGGAGTCACCTAGTGCAG | 3630 fluorescence intensity (a.u.)
13 | AATAACACAATTGTTGATAATTGTTGGATTACTTTGTGAGCGGAGTCACCTAGTGCAG | 16000 fluorescence intensity (a.u.)
14 | GGAAATATGTTAATTAAAATAATGCAACCCTAATCAGCAACGGAGTCACCTAGTGCAG | 10500 fluorescence intensity (a.u.)
15 | ACAACCAACTGATTGAAGACGTCCACGTGCTTCCTAAGATCGGAGTCACCTAGTGCAG | 35200 fluorescence intensity (a.u.)
16 | CAGACTGACAAGTGACAAGCAGAGGGCATCTCAGTACGCGCGGAGTCACCTAGTGCAG | 3390 fluorescence intensity (a.u.)
17 | TTGCACTGATTTTGTAACTTAAGGGATACGTCGTATCCGGCGGAGTCACCTAGTGCAG | 6500 fluorescence intensity (a.u.)
18 | AGCTAATTAAGCTAGTGAGAGCTAGTGGAGGTACATGGCTCGGAGTCACCTAGTGCAG | 11600 fluorescence intensity (a.u.)
19 | ACCAGGAAGTCATAAATTAATGGATCGAATATGACCTGCTCGGAGTCACCTAGTGCAG | 3160 fluorescence intensity (a.u.)
20 | ATTGGTCCATTAGCACGTGATTAATTAAGTATTTGCTATTCGGAGTCACCTAGTGCAG | 11200 fluorescence intensity (a.u.)
21 | AACCCAATAACGGTAACTGACAAAACGATGAAAACCAAACCGGAGTCACCTAGTGCAG | 4460 fluorescence intensity (a.u.)

Row | Sequence | binding signal
22 | TTCAATTTGATTTTGATTTTAGGTGAATCTATAGATATCACGGAGTCACCTAGTGCAG | 9990 fluorescence intensity (a.u.)
23 | AGTACTGTAGATAATAAAGTAAGTCACGAATAAAATAAATCGGAGTCACCTAGTGCAG | 50900 fluorescence intensity (a.u.)
24 | GCGTCCATCTAATCTAATCTAACCACCCTGCACGAATCGCCGGAGTCACCTAGTGCAG | 8750 fluorescence intensity (a.u.)
25 | AAAGATAATTGAAAAGTAAACTTGTTGACAGACGGAATCCCGGAGTCACCTAGTGCAG | 30400 fluorescence intensity (a.u.)
26 | CCAATTTAATAAAATAAATTGATACTATAAATATTACAATCGGAGTCACCTAGTGCAG | 9090 fluorescence intensity (a.u.)
27 | ATGATAACTGATTGCAATAAGGTTAGGATGTTGTCACACCCGGAGTCACCTAGTGCAG | 52900 fluorescence intensity (a.u.)
28 | AATGAATGACTGTCACAGTTCGATGATGTGACTATATATGCGGAGTCACCTAGTGCAG | 16600 fluorescence intensity (a.u.)
29 | TCATAACTAATATTTAAATGGTATTTGAACATCCCATGGACGGAGTCACCTAGTGCAG | 9720 fluorescence intensity (a.u.)
30 | ATTTGTCTAGTACTCCTAATTGGTACATCGACGATCTGCGCGGAGTCACCTAGTGCAG | 6670 fluorescence intensity (a.u.)
31 | TTAACATGTAATCAATTAAATACTAATTATTATAAACGTGCGGAGTCACCTAGTGCAG | 53100 fluorescence intensity (a.u.)
32 | TGCAATAAATTATAGATGACTGAACATTTACACTCTACAGCGGAGTCACCTAGTGCAG | 15300 fluorescence intensity (a.u.)
33 | GCTAATTTGGGCACCATATTGGGCCTGATTTTGGTAAACACGGAGTCACCTAGTGCAG | 6980 fluorescence intensity (a.u.)
34 | TTAATTGATTTAGTTGGTGACCTTATATCTTGTTTAGATACGGAGTCACCTAGTGCAG | 60600 fluorescence intensity (a.u.)
35 | GATGAAGATTGATATTACCTGCGGCCGCCGGCGCCGCTGTCGGAGTCACCTAGTGCAG | 7110 fluorescence intensity (a.u.)
36 | ATCTGATTTGATTTGATTTCGTACACCAGTAGCTTCAACCCGGAGTCACCTAGTGCAG | 59800 fluorescence intensity (a.u.)
37 | ATGTGGCCGATAATTGCTTTGCATGCTGATGGATGTGGCTCGGAGTCACCTAGTGCAG | 4180 fluorescence intensity (a.u.)
38 | GAGCAGCAGCTTAATTGGATCATCGAATCTCGCACCGCCACGGAGTCACCTAGTGCAG | 4860 fluorescence intensity (a.u.)
39 | TCAAATAATTTCGGTCAGAAATTTCCGAAATTTTGGTAATCGGAGTCACCTAGTGCAG | 7080 fluorescence intensity (a.u.)
40 | ATTAAATAATTTCTTTGATAAAATTGTTTTGCAGGCATATCGGAGTCACCTAGTGCAG | 22300 fluorescence intensity (a.u.)
41 | CTCAGATTTGATCAGTGGTAATTTCTCATGTAATCTCATTCGGAGTCACCTAGTGCAG | 10500 fluorescence intensity (a.u.)
42 | TTTGGATTGATCATGGTCATTTGTACTTTTGTAGTCTTTACGGAGTCACCTAGTGCAG | 21500 fluorescence intensity (a.u.)
